A number with no mark means an inactive call.
Experiments:
Assay in all cases: log2 ratio of Biotin-Ahx-Ub-VS probe labelling (fragment/DMSO); higher = less target engagement (more negative = stronger competition), active = hit call of the paper (q ≤ 0.05, log2 ratio ≤ -1)
Conditions in all cases: compound concentration: 200 uM; treatment time: 3 h
USP42 = molecular target: T1, USP42 (UniProt Q9H9J4)
T1 sequence (whole entry): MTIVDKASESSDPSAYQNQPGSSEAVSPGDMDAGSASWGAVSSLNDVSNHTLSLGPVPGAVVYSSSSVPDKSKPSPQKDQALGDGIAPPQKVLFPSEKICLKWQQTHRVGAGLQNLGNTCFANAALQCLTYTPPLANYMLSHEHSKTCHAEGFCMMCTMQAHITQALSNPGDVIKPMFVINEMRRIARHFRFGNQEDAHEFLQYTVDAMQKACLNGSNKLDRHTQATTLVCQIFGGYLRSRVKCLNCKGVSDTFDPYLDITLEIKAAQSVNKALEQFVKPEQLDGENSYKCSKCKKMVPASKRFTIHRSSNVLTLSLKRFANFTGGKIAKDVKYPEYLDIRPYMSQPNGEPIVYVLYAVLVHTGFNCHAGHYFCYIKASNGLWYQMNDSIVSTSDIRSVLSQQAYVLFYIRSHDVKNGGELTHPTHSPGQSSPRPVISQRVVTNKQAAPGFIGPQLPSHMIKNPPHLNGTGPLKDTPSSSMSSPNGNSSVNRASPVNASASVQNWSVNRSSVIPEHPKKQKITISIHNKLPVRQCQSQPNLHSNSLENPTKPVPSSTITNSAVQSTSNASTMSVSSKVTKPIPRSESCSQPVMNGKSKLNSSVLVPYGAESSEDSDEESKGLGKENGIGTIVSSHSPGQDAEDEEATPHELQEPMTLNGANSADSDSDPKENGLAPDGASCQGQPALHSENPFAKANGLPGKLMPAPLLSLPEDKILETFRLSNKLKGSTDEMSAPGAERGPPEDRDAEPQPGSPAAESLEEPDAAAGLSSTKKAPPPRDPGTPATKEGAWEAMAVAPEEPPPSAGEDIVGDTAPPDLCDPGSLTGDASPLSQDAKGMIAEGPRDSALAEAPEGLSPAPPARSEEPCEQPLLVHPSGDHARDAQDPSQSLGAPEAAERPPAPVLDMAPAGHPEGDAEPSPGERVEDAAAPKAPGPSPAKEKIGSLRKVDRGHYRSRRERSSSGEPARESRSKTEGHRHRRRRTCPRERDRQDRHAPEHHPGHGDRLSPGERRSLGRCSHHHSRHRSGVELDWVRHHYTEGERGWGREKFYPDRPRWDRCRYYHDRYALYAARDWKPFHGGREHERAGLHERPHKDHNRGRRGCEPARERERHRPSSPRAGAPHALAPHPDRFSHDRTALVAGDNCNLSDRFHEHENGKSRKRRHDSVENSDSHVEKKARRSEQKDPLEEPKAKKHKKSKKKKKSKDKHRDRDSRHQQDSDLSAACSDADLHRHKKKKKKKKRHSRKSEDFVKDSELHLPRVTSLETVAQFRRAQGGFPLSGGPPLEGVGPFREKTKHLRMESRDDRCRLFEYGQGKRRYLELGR
In short: (§1)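 Each value is an average log2 ratio of fragment to vehicle, tested by unpaired t-test. The underlying Spectronaut label-free quantities were global-median-normalised, and only proteins with ≥2 unique peptides were included. Triplicate HEK293T lysate samples (495 µg) were exposed to fragment at 200 µM or vehicle for 3 h, then to Biotin-Ahx-Ub-VS at 0.5 µM final for 1 h, before NeutrAvidin enrichment of labelled DUBs, LysC and trypsin digestion, and diaPASEF LC-MS/MS.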

USP46 = USP46 (UniProt P62068)
In short: as §1

USP47 = molecular target: T2, USP47 (UniProt Q96K76)
T2 sequence (whole entry): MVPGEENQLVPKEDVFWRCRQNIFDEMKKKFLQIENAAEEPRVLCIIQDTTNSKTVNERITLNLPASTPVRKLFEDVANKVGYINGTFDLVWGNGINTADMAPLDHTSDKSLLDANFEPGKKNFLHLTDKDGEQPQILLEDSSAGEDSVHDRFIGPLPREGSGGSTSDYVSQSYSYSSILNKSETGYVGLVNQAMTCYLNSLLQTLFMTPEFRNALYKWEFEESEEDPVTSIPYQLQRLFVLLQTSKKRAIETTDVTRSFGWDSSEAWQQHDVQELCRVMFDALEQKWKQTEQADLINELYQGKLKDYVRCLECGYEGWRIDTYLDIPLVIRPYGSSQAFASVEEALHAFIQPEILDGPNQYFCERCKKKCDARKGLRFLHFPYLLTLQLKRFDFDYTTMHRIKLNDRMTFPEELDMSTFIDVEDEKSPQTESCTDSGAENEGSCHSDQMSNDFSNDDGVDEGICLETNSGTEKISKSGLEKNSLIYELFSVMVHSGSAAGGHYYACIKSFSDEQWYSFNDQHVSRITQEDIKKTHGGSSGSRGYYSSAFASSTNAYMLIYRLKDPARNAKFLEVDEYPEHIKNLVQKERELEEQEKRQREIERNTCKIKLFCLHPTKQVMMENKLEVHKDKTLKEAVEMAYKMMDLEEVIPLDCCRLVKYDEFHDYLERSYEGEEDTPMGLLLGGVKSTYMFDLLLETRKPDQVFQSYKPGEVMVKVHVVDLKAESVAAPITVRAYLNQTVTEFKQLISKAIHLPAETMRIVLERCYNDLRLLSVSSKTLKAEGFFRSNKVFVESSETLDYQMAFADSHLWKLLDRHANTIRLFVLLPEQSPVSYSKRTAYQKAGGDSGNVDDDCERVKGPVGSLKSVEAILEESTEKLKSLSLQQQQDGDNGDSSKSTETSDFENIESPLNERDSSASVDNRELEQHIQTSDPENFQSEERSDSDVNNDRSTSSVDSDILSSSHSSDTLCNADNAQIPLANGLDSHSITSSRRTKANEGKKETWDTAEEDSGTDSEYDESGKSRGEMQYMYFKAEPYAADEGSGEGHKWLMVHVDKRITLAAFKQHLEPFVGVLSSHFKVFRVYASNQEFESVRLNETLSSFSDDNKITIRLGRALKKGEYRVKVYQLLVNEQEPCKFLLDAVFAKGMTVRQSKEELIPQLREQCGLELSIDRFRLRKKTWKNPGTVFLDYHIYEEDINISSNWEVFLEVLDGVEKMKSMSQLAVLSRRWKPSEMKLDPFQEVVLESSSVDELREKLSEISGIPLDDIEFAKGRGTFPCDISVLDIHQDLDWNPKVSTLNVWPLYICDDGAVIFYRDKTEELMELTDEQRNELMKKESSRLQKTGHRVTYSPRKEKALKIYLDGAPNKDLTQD
In short: as §1

USP48 = molecular target: T3, USP48 (UniProt Q86UV5)
T3 sequence (whole entry): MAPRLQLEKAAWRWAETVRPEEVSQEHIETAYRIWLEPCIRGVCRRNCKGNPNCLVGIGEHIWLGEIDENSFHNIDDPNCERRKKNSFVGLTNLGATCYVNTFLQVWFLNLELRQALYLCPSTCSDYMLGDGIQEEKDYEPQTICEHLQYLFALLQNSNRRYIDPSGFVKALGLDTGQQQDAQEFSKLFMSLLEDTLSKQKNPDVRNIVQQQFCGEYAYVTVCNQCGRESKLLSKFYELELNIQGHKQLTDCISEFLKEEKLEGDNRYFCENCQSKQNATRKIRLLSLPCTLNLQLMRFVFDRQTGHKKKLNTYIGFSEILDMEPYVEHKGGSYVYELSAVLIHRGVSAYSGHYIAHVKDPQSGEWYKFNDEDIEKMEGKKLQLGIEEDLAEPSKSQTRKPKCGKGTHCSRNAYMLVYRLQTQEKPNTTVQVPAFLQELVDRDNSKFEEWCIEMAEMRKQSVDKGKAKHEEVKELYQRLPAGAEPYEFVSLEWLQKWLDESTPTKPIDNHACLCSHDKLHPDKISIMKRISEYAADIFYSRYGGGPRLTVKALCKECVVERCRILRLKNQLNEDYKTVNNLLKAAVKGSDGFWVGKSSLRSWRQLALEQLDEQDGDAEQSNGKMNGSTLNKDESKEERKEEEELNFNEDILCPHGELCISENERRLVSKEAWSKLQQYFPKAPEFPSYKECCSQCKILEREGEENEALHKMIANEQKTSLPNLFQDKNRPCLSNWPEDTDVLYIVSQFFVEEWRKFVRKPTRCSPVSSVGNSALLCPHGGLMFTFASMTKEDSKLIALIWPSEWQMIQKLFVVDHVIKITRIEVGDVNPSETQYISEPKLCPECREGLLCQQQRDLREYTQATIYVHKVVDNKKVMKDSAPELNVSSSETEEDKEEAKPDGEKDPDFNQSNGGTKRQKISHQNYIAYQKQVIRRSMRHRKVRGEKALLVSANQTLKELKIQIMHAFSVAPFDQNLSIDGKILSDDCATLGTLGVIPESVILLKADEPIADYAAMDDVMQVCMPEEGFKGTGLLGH
In short: as §1

USP5 = molecular target: T4, USP5 (UniProt P45974)
T4 sequence (whole entry): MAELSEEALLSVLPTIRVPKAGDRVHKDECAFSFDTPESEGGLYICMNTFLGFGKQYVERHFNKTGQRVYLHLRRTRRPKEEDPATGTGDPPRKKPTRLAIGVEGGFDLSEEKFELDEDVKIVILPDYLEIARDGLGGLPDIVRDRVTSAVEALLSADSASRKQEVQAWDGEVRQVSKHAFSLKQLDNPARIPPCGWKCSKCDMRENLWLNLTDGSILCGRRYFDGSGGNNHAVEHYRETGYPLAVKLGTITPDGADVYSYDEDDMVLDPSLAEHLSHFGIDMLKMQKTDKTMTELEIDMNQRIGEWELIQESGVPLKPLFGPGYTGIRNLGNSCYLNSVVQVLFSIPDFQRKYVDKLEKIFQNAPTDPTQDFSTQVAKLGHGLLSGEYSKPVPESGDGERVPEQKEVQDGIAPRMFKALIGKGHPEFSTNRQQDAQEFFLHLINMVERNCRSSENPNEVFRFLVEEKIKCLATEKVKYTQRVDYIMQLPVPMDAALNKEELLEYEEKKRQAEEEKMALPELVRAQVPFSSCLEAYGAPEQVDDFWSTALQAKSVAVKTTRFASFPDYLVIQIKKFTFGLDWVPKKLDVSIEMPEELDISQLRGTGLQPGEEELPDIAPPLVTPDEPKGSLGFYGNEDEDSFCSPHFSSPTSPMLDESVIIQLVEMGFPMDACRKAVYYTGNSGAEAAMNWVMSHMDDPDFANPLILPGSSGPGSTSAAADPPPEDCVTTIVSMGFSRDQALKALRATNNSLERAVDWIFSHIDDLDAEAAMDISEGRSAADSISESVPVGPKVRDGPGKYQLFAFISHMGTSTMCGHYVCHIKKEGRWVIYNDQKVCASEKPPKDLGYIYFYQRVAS
In short: as §1

USP54 = USP54 (UniProt Q70EL1)
In short: as §1

USP7 = USP7 (UniProt Q93009)
In short: as §1

USP8 = molecular target: T5, USP8 (UniProt P40818)
T5 sequence (whole entry): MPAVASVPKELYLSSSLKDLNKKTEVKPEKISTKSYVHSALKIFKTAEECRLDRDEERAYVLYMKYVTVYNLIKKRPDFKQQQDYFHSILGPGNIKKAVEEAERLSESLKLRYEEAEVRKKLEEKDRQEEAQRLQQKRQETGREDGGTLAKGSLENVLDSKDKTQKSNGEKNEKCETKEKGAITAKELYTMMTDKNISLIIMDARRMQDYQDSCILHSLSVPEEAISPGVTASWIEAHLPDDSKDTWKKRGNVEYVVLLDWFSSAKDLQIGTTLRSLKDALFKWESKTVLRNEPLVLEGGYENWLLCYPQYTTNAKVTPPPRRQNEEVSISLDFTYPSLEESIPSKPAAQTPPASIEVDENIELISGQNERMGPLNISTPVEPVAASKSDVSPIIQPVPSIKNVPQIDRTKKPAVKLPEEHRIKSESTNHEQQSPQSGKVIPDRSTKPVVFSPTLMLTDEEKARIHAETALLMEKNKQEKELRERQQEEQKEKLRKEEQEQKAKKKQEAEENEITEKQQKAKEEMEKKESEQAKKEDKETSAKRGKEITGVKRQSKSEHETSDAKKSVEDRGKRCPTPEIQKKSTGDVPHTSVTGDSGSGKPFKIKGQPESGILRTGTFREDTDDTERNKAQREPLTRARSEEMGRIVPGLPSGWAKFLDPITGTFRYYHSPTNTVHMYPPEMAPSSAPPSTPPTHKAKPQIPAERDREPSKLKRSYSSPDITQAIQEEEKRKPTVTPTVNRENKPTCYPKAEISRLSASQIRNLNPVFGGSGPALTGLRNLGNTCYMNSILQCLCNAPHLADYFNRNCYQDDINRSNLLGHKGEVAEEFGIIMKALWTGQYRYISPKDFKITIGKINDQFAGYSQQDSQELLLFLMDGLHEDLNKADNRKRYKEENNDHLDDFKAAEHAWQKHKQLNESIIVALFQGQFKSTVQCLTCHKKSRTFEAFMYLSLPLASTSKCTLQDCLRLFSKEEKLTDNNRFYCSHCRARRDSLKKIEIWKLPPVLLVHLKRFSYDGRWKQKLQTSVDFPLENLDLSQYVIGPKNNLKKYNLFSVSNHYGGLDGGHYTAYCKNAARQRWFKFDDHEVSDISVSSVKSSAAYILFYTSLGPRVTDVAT
In short: as §1

USP9X = USP9X (UniProt Q93008)
In short: as §1

UniProt O00487 = molecular target: UniProt O00487
In short: as §1

Chain of USP7 (Q93009 whole entry, looked up): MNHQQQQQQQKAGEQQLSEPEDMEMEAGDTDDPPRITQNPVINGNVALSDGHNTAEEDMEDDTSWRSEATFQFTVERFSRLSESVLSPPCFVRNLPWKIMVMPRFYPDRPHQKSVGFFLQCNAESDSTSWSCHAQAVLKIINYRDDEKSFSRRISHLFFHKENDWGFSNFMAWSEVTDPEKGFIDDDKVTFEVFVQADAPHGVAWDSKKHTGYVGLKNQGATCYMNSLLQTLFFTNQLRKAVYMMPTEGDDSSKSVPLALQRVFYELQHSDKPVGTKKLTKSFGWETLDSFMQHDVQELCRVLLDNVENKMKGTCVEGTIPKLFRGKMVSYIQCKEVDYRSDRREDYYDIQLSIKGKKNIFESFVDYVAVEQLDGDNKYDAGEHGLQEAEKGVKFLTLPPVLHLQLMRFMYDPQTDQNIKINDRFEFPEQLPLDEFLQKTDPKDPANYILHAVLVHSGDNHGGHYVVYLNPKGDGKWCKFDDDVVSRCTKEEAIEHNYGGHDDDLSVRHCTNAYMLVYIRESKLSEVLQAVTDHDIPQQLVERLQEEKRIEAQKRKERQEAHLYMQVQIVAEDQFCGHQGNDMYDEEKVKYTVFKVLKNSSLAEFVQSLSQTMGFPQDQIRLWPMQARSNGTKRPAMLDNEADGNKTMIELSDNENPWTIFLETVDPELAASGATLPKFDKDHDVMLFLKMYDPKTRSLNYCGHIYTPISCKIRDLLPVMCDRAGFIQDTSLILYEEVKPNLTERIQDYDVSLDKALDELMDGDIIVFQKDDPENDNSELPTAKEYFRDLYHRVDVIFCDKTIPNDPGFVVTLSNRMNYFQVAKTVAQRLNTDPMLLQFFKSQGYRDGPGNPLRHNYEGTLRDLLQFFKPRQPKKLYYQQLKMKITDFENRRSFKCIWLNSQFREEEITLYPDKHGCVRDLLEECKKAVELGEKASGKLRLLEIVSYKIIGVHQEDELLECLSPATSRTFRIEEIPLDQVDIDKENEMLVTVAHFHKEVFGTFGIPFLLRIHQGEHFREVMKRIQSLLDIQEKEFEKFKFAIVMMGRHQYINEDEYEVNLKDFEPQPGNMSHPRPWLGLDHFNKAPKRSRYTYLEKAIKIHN
Chain of USP9X (Q93008 whole entry): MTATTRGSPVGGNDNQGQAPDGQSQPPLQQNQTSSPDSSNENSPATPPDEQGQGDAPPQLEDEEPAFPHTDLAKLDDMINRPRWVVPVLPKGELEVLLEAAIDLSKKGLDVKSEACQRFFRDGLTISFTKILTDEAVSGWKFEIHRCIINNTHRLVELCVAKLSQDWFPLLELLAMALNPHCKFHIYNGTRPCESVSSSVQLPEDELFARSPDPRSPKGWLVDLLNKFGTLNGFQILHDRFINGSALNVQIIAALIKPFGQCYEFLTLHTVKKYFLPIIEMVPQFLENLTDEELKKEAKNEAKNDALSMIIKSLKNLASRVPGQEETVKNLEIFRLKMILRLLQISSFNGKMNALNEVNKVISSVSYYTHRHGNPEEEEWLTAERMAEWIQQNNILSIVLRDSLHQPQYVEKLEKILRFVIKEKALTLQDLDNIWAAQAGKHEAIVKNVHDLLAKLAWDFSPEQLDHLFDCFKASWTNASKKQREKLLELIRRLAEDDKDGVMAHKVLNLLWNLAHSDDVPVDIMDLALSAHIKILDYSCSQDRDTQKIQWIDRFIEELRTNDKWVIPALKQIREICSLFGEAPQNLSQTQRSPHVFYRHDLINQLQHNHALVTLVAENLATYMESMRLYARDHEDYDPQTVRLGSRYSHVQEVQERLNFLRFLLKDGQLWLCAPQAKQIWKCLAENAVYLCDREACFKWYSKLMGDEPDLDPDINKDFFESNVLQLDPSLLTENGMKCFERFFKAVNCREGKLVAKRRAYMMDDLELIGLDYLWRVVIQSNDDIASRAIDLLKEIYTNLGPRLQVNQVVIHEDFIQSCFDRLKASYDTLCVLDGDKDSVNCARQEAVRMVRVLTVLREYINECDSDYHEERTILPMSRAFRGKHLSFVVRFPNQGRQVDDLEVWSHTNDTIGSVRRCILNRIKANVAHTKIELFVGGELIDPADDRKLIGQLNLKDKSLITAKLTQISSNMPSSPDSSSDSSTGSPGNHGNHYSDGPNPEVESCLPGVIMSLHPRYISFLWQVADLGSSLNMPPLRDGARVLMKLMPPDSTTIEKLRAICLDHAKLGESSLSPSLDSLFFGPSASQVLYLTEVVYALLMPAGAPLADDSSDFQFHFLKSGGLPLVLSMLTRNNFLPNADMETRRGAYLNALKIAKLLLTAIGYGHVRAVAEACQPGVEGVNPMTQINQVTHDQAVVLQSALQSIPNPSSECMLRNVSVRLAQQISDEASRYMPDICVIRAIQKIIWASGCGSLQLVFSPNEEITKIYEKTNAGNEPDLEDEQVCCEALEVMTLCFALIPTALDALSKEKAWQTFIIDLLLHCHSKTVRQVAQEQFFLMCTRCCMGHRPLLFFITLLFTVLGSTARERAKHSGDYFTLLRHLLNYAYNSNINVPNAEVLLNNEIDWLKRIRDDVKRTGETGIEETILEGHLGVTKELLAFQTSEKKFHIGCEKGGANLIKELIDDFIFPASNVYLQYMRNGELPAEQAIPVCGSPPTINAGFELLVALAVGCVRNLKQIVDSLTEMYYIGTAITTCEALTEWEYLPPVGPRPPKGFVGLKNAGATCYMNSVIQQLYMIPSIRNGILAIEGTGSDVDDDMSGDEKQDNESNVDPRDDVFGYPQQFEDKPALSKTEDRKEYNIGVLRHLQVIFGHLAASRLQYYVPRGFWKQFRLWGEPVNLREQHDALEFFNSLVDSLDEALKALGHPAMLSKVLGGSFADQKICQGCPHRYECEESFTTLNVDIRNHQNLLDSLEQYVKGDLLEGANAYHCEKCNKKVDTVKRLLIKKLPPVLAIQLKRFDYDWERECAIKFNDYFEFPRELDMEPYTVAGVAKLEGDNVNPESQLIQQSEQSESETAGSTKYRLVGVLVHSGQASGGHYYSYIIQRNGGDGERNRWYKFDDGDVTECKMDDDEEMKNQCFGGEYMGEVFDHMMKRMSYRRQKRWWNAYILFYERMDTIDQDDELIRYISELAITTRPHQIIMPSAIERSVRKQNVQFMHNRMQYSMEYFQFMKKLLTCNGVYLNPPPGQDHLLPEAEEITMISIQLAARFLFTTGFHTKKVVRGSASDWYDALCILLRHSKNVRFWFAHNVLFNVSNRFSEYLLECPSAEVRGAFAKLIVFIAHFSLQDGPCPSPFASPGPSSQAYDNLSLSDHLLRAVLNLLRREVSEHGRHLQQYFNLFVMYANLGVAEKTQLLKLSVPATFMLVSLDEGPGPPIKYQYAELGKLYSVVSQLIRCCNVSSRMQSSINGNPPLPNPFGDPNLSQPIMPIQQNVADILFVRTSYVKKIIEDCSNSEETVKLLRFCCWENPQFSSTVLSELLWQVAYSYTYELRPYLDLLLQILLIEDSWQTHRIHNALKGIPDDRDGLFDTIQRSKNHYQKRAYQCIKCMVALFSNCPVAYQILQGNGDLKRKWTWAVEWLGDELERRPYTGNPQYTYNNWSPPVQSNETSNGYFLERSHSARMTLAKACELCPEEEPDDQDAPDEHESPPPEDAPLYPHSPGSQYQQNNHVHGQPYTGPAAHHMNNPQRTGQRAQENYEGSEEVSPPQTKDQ
Chain of USP46 (P62068 whole entry): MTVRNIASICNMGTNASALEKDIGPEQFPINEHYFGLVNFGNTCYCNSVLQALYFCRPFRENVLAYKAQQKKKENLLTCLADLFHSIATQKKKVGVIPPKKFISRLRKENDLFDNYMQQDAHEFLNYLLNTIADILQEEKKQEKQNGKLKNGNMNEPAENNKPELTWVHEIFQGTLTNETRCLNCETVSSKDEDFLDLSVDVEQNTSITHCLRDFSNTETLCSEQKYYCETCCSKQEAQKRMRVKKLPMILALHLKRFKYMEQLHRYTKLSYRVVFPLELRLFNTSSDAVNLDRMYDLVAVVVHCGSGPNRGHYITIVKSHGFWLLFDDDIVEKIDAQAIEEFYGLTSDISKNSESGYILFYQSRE
Chain of UniProt O00487 (O00487 whole entry): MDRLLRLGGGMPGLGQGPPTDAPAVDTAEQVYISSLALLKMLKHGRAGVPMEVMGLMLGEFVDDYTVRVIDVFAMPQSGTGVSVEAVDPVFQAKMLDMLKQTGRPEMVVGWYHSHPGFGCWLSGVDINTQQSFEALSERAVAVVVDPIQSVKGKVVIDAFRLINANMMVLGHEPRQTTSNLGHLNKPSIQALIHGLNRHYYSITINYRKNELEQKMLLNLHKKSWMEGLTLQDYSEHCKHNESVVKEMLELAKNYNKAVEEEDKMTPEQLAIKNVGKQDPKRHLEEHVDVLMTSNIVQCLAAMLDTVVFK

For `Cn1cc(CN(Cc2ccc(Cl)cc2)C(=O)CCl)cn1`, the “log2 ratio of Biotin-Ahx-Ub-VS probe labelling” value (from here on “log2 ratio”) (USP42) was 0.553, the “log2 ratio” value (USP46) was -0.635 and the “log2 ratio” value (USP47) was -1.45 (active). For the same compound, the “log2 ratio” value (USP48) was -0.598, the “log2 ratio” value (USP5) was 0.00584 and the “log2 ratio” value (USP54) was -0.648. For the same compound, the “log2 ratio” value (USP7) was -3.08 (active), the “log2 ratio” value (USP8) was 0.0316 and the “log2 ratio” value (USP9X) was -0.441. For the same compound, the “log2 ratio” value (UniProt O00487) was 0.0261.
